Drawing on PubChem BioAssay, this text covers composite z-score and z-score for five compounds.

Activity calls are given as the source filed them. Unless noted, how the calls were made is not given here.

The test system of test [1] is Wnt5a (protein binding on small-molecule microarray). Put plainly: small molecules binding Wnt5a protein – biophysical, small-molecule microarray, 635/667 nm fluorescence, primary screen (AID 1142).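 Further: fluorescence read at 667 nm with signal to noise per printed feature.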 Particulars: 635 nm fluorescence, higher = more signal.
The nature of test [2]: ATP-based viability of Huh7 replicon cells – cell-based, CellTiter-Glo luminescence, basal, 48 h, cytotoxicity control for HCV replication inhibitor project, primary screen (AID 1143).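 Further: Huh7 hepatoma cells carrying a hepatitis C replication reporter with no stimulus; test concentration not given here.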 To be noted: higher = more signal, called active from +8 up or from −8 down. A general note: In antiviral work, replicon cells carry a viral genome segment that copies itself.
Test [3] can be described thus: Pseudomonas biofilm growth suppression – PAO1 strain, BacTiter-Glo luminescence, LB-PBS, primary screen (AID 1144). Particulars: P. aeruginosa PAO1 biofilm, 12 h, higher = more signal.
Test [4] can be described thus: basal CRE-LacZ reporter activity in PC12 – cell-based, unstimulated, primary screen (AID 1145). To be noted: no forskolin, luminescence, 4.5 h, higher = more signal, called active from +8 up or from −8 down.
A short description of test [5]: forskolin-driven CRE-LacZ activity in PC12 – cell-based, CRE-LacZ reporter, forskolin-stimulated, primary screen (AID 1146).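 Further: PC12 cells with 6xCRE LacZ reporter stimulated by forskolin 10 µM; beta-galactosidase reporter signal reflecting CREB driven transcription.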 Particulars: luminescence, 4.5 h, higher = more signal, called active from +8 up or from −8 down.
Test [6] concerns the target Streptavidin (Streptomyces avidinii) (UniProt P22629). The test is described as follows: compounds binding control protein streptavidin – biophysical, small-molecule microarray, 635/667 nm fluorescence, artefact control for SMM compound annotation, primary screen (AID 1147).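 Further: signal reflects streptavidin binding to arrayed compounds as a control protein.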 Particulars: higher = more signal.
The nature of test [7]: probe aInhba binding on compound microarray – biochemical, small-molecule microarray, 635/667 nm fluorescence, primary screen (AID 1148).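 Further: score merges 667nm spot fluorescence with signal-to-noise for antibody binding to printed compounds.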 To be noted: higher = more signal.
Test [8] has as its target Torsin-1A (Homo sapiens) (UniProt O14656). The test is described as follows: TOR1A wild-type binding on microarray – cell lysate, small-molecule microarray, lysate, 635/667 nm, primary screen (AID 1149). To be noted: COS7 hTOR1A-WT lysate, 635 nm fluorescence, higher = more signal.
Test [9] has the same target. Put plainly: torsin A mutant lysate binding on microarrays – cell lysate, small-molecule microarray, COS7 lysate, 635/667 nm fluorescence, primary screen (AID 1150).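 Further: score pools 667 nm emission and signal to noise measuring lysate protein binding.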 To be noted: COS7 hTOR1A mutant lysate, 635 nm fluorescence, higher = more signal.
Test [10] deals with Sonic hedgehog protein (Shh). Put plainly: Sonic hedgehog microarray binding compounds – biochemical, small-molecule microarray, 635/667 nm fluorescence, primary screen (AID 1151).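 Further: Shh protein binding to compounds spotted on small-molecule microarray slides; score combines spot fluorescence intensity with signal-to-noise across triplicate slides.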 Particulars: 635 nm fluorescence, higher = more signal.
The nature of test [11]: optical density shifts of acrAB sulA E. coli – strain DRC41, OD650, 48 h, E. coli filamentation inducer project, primary screen (AID 1152).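 Further: E. coli MC1000 strain DRC41 lacking acrAB efflux pump and sulA.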 Particulars: higher = more signal, called active from +8 up or from −8 down.
Test [12] in a line: probe aLefty1 binding on compound microarray – biochemical, small-molecule microarray, 635/667 nm fluorescence, primary screen (AID 1153).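 Further: score merges spot fluorescence with signal-to-noise ratio from the scanned slide images.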 To be noted: higher = more signal.
Test [13] is described as follows: plasmodial surface anion channel blockers, osmotic lysis – cell-based, P. falciparum Indochina, OD700, 1 h, primary screen (AID 1154). To be noted: P. falciparum Indochina infected RBC osmotic lysis, higher = more signal, called active from +8 up or from −8 down.
The nature of test [14]: plasmodial surface anion channel blockers, osmotic lysis – cell-based, P. falciparum Indochina, OD700, 2 h, primary screen (AID 1155).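 Further: lysis reports solute entry through the parasite surface anion channel PSAC.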 Particulars: P. falciparum Indochina infected erythrocytes, higher = more signal, called active from +8 up or from −8 down.
Test [15] can be described thus: changes in parasitized red cell lysis, either direction – P. falciparum Indochina, OD700, 3 h, PSAC antagonist project, primary screen (AID 1156). To be noted: P. falciparum-infected erythrocytes, osmotic lysis, higher = more signal, called active from +8 up or from −8 down.
Test [16] is described as follows: plasmodial surface anion channel blockers, osmotic lysis – cell-based, P. falciparum Indochina, OD700, 18 h, primary screen (AID 1157). To be noted: P. falciparum Indochina infected erythrocytes, osmotic lysis OD700, 18 h; higher = more signal, called active from +8 up or from −8 down.
A short description of test [17]: S6 kinase pathway phospho-S6 level changes – cell-based, A549, cytoblot, luminescence, serum-stimulated, primary screen (AID 1158).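 Further: serum-stimulated A549 lung adenocarcinoma cells; signal is phosphorylated S6 detected by cytoblot immunostaining with HRP secondary.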 To be noted: 5 h, higher = more signal.
For test [18], the target named is NADPH oxidase 2 (Homo sapiens) (UniProt P04839). Put plainly: compounds shifting NOX2 Amplex Red fluorescence – cell-based, HEK293-NOX2, PMA-stimulated, NOX inhibitor project, primary screen (AID 1159). Further: test concentration not given here. Particulars: 45 min, higher = more signal, called active from +8 up or from −8 down.
Chain of NADPH oxidase 2 (Homo sapiens) (P04839 whole entry, looked up): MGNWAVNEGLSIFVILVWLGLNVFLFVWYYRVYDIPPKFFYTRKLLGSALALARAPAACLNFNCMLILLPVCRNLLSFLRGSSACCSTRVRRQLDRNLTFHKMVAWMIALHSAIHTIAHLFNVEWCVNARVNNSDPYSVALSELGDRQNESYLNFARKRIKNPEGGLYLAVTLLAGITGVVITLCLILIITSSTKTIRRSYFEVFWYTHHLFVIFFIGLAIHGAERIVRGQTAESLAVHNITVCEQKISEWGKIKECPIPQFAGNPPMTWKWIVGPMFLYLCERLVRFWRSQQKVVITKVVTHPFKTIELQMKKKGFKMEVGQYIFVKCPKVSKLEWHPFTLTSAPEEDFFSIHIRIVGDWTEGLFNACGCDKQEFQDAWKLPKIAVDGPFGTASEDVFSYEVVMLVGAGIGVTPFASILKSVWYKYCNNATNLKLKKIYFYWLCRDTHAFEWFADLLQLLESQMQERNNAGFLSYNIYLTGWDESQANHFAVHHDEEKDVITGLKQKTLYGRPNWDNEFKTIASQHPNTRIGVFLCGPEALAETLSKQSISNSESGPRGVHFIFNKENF
For test [19], the target named is NADPH oxidase 4 (Homo sapiens) (UniProt Q9NPH5). Put plainly: compounds shifting NOX4 Amplex Red fluorescence – cell-based, HEK293-NOX4, tetracycline-induced, NOX inhibitor project, primary screen (AID 1160). To be noted: HEK293-NOX4, Amplex Red H2O2 fluorescence, 45 min; higher = more signal, called active from +8 up or from −8 down.
Chain of NADPH oxidase 4 (Homo sapiens) (Q9NPH5 whole entry, looked up): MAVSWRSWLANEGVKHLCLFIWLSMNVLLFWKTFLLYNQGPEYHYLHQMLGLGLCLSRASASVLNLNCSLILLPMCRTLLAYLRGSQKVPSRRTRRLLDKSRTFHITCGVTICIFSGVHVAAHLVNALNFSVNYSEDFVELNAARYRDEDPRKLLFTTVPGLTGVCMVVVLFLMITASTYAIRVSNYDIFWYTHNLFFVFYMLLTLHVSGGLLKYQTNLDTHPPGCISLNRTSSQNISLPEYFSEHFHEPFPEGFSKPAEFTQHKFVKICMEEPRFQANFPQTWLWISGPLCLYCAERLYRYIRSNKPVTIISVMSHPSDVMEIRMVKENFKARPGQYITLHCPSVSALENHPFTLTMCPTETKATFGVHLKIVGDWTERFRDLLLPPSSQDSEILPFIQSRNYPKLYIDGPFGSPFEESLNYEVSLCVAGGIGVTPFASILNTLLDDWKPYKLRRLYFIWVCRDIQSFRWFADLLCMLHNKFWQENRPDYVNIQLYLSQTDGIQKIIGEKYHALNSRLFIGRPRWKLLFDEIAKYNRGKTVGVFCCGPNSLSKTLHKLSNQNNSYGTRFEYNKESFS
Test [20] addresses NADPH oxidase 5 (Homo sapiens) (UniProt Q96PH1). The test is described as follows: compounds shifting NOX5 Amplex Red fluorescence – cell-based, HEK293-NOX5, NOX inhibitor project, primary screen (AID 1161). To be noted: HEK293-NOX5, ionomycin, 45 min, higher = more signal.

Chain of NADPH oxidase 5 (Homo sapiens) (Q96PH1 whole entry, looked up): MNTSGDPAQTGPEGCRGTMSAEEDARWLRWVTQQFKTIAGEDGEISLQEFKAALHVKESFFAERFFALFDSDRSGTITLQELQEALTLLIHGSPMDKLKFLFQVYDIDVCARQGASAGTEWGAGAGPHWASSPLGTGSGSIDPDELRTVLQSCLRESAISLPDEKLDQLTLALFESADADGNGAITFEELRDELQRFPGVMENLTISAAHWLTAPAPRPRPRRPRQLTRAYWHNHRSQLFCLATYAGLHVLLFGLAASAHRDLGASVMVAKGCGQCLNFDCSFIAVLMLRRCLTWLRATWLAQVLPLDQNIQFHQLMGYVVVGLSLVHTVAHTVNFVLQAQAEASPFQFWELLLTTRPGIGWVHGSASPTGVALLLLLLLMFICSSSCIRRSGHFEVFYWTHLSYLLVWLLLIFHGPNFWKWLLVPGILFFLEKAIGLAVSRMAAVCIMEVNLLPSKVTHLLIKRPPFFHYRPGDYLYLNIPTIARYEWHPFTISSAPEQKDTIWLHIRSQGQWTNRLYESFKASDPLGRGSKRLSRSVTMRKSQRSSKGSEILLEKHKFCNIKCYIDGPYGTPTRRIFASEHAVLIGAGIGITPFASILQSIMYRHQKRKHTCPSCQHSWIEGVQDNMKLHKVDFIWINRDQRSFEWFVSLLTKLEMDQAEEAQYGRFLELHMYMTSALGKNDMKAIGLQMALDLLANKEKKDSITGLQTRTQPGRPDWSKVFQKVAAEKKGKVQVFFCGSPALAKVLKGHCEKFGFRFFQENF
Chain of Torsin-1A (Homo sapiens) (O14656 whole entry, looked up): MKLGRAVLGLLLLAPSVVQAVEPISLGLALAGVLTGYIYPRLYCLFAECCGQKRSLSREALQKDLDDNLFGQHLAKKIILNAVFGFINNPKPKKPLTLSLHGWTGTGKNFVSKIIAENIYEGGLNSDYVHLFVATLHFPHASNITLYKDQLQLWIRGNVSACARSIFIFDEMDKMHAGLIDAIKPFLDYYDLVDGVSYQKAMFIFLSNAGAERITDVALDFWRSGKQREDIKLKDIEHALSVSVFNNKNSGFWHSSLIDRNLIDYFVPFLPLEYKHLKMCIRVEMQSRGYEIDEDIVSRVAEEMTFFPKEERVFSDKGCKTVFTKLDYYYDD
Chain of Streptavidin (Streptomyces avidinii) (P22629 whole entry, looked up): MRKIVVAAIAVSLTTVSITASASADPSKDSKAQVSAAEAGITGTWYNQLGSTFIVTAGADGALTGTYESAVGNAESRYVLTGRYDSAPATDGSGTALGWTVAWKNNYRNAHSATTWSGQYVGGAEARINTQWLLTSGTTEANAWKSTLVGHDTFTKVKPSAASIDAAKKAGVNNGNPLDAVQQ

Take `NC(=O)NCC#Cc1ccc2c(c1)[C@]1(C(=O)N2)[C@H](C(=O)N2CCCCCCC2)[C@H]2C(=O)O[C@H](c3ccccc3)[C@H](c3ccccc3)N2[C@@H]1c1ccc(O)cc1`: the composite z-score in [1] was 0.399; in [6], 1.05; in [7], 1.51; with Torsin-1A (Homo sapiens) [8], 0.529; with Torsin-1A (Homo sapiens) [9], 0.676; in [10] it was 1.22. In test [12], this compound displayed a composite z-score of 2.3. The z-score in [2] was 0.33 (inactive); in test [3], -0.209 (inactive); in [4], 0.0695 (inactive); in test [5] it was -0.745 (inactive); in test [11], -0.504 (inactive); in [13] it was -0.268 (inactive). Further, the z-score in [14] was -0.0915 (inactive); in [15], -0.117 (inactive); in test [16] it was -0.0064 (inactive); in test [17], -0.602; in test [18] it was 1.67 (inactive); in test [19], 0.541 (inactive). For the same compound, in [20], the z-score is 1.15.

Turning to `CN(C)CCCNC(=O)[C@@H]1c2ccccc2C(=O)N(C2Cc3ccccc3C2)[C@H]1c1ccc(CO)cc1`, the composite z-score in test [1] is -0.128; in test [6], 0.359; in [7], 0.217; with Torsin-1A (Homo sapiens) [8], 0.798; with Torsin-1A (Homo sapiens) [9], 0.802; in test [10], 0.318. Moreover, the composite z-score in [12] was -0.765. The z-score in test [2] is -0.701 (inactive); in test [3] it was 0.491 (inactive); in test [4] it was -0.502 (inactive); in test [5] it was -1.14 (inactive); in [11] it was 0.776 (inactive); in test [13], 3.98 (inactive). The z-score was 0.517 (inactive) in test [14]; 1.79 (inactive) in test [15]; 0.281 (inactive) in test [16]; -0.421 in test [17]; 0.498 (inactive) in test [18]; 1.25 (inactive) in test [19]. The z-score in test [20] stood at 0.545.

For `COCCCNC(=O)[C@@H]1c2ccccc2C(=O)N(C2CCCCC2)[C@H]1c1ccc(CO)cc1`, the composite z-score in test [1] was -0.384; in test [6] it was -0.59; in [7] it was -0.0963; with Torsin-1A (Homo sapiens) [8], 0.691; with Torsin-1A (Homo sapiens) [9], -1.51; in test [10] it was -0.759. Besides, the composite z-score in test [12] worked out at 0.0839. Further, the z-score in test [2] is -4.86 (inactive); in [3], -0.303 (inactive); in [4], -0.385 (inactive); in test [5], 0.656 (inactive); in test [11] it was 0.416 (inactive); in [13] it was 0.794 (inactive). The z-score is -0.0928 (inactive) in test [14]; 0.65 (inactive) in test [15]; -0.51 (inactive) in test [16]; 2.35 in test [17]; 0.422 (inactive) in test [18]; -1.61 (inactive) in test [19]. In test [20], the z-score was -0.915.

In the case of `CCCCNC(=O)c1ccc(C#C[Si](C)(C)C)c(OC(C)=O)c1`, the composite z-score in test [1] was -0.0504; in test [6] it was 0.184; in [7] it was -0.12; with Torsin-1A (Homo sapiens) [8], 0.18; with Torsin-1A (Homo sapiens) [9] it was 1.1; in test [10] it was 0.985. For the same compound, in [12], the composite z-score was -0.0032. Also, the z-score in test [2] was -0.155 (inactive); in test [3] it was 0.305 (inactive); in [4], -0.773 (inactive); in [5], 0.0361 (inactive); in test [11], 0.151 (inactive); in test [13], 12.3 (active). The z-score is 1.64 (inactive) in test [14]; 1.67 (inactive) in test [15]; 0.672 (inactive) in test [16]; 0.726 in test [17]; 1.8 (inactive) in [18]; 0.194 (inactive) in test [19]. For the same compound, the z-score in test [20] came to 0.0648.

As to `C=CCNC(=O)[C@H]1[C@@H]2C(=O)O[C@@H](c3ccccc3)[C@@H](c3ccccc3)N2[C@@H](c2ccc(O)cc2)[C@]12C(=O)Nc1ccc(C#CC3=CCCCC3)cc12`, the composite z-score in test [1] was determined as 0.121; in test [6], 1.18; in test [7] it was 0.616; in the test with Torsin-1A (Homo sapiens) [8], 1.75; with Torsin-1A (Homo sapiens) [9] it was 0.462; in test [10] it was 2. In [12], this compound registered a composite z-score of 0.802. Also, the z-score is -3.15 (inactive) in [2]; -0.0901 (inactive) in test [3]; -0.671 (inactive) in test [4]; 0.21 (inactive) in test [5]; -0.164 (inactive) in test [11]; 1.54 (inactive) in [13]. The z-score is 1.23 (inactive) in test [14]; -0.355 (inactive) in test [15]; 1.1 (inactive) in test [16]; -0.101 in test [17]; 1.18 (inactive) in test [18]; 0.676 (inactive) in [19]. Further, the z-score in test [20] came to 1.61.
